The term inhibition denotes the change of the read-out against control, counted positive when it falls.

The whole screen tested about 88,000 compounds, of which about 260 (0.3%) were called active. What follows is part of a selection rich in actives, with near analogues and random picks from the rest. Unmarked numbers belong to inactive results.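 The calls were made as follows: active = compounds that reduce the energy-transfer binding signal between the protein and its labelled peptide by more than half; inactive = the rest.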

This experiment deals with Mothers against decapentaplegic homolog 3 (Homo sapiens) (UniProt P84022). Put plainly: Smad3/FoxH1 peptide binding inhibitors, primary screen, biochemical, TR-FRET (AID 630).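 Also: 0% = Smad3 plus labelled peptide maximal FRET and 100% = peptide-only background.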 Conditions: TR-FRET Smad3/Dy647-FoxH1 peptide binding, europium anti-His; at 25 µM; stronger effect = higher value. For orientation: TR-FRET usually uses a lanthanide donor and a delayed reading to cut background.
Chain of Mothers against decapentaplegic homolog 3 (Homo sapiens) (P84022 whole entry, looked up): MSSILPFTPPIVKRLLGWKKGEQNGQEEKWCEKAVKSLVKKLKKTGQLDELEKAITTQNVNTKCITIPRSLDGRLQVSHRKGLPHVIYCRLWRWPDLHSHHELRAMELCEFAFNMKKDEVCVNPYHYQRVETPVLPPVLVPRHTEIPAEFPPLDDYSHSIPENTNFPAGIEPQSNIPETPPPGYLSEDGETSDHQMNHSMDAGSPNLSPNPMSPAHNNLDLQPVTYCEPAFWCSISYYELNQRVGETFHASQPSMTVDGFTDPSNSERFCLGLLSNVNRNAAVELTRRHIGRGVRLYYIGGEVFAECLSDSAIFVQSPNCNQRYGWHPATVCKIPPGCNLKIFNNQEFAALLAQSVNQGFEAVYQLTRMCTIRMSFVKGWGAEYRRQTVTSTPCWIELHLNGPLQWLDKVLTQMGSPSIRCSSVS
For the molecule `Cc1ccc(CS(=O)(=O)CCC(=O)NC2CC2)cc1`, the inhibition was 6.21%.
Consider `O=C(CSCc1ccccc1)N1CCc2ccccc21`, for which the inhibition was -1.3%.
Turning to `O=C(OCC#CCSc1nnc(-c2ccncc2)o1)c1sc2ccccc2c1Cl`, the inhibition was 8.98%.
`COc1ccc(C(C#N)Nc2ccccc2C)cc1` (stereo not given): the inhibition is -2.51%.
In the case of `O=C(c1cccc(N2CCCC2=O)c1)N1CCOCC1`, the inhibition was -6%.
To `COc1ccc(C(=O)CN2C(=O)NC(C)(c3ccc(C)cc3)C2=O)cc1OC` (stereo not given) belongs 0.23%.
As for `CC(C)C(c1nnnn1CCc1ccccc1)N1CCN(C(=O)c2ccco2)CC1` (stereo not given), the figure is -1.2%.
In the case of `O=C(O)[C@@H]1CCc2ccc3ccccc3c2[C@H]1c1cccc2ccccc12`, the inhibition is -9.06%.
To `COC(=O)c1ccc(CSc2nc3cc(Cl)ccc3o2)cc1` belongs 8.67%.
Regarding `COc1ccc(S(=O)(=O)Nc2ccc(F)cc2)c(C)c1C`, the inhibition is -18.5%.
As for `CCOCCOCCC(C(=O)O)P(=O)(c1ccccc1)c1ccccc1` (stereo not given), the figure is 71.7% (active); as for `Cc1ccc(C2C(C#N)C(C#N)N3CCCN23)cc1` (stereo not given), -8.98%.
Consider `N#C/C(=C(\O)CCl)c1nnc2n1CCCCC2`, for which the inhibition is 0.54%.
As for `Cc1ccc(S(=O)(=O)N(c2cccc(C)c2)C2CCS(=O)(=O)C2)cc1` (stereo not given), the figure is 0.21%; as for `O=C(C1=C(O)C(=O)N(Cc2ccccc2)C1c1ccco1)c1ccco1` (stereo not given), 12.4%.
As for `Clc1ccc(C2=CSC3=Nc4cccc5cccc(c45)N23)cc1`, the figure is 19.6%; as for `Cc1cc(C)n(-c2cc(Oc3ccccc3)ncn2)n1`, 3.36%.
On to `O=S(=O)(O)c1ccc(O)c2ncccc12.O=S(=O)(O)c1ccc(O)c2ncccc12.[Zn]`, for which the inhibition is 63.9% (active).
To `Cc1ccc(S(=O)(=O)NCC(C)NS(C)(=O)=O)cc1` (stereo not given) belongs -1.07%; to `O=C(O)c1nn(-c2ccc(Cl)cc2)c2c1C(=O)c1ccccc1C2=O`, 53.4% (active).
To `O=C(Nc1ccccc1C(=O)NCCCn1ccnc1)c1ccc(Cl)cc1Cl` belongs -0.02%; to `CS(=O)(=O)N(CC(=O)N1CCN(c2ccc(F)cc2)CC1)C1CCCCC1`, -8.5%; to `OC[C@@H]1O[C@H](n2cnc3c(SCc4ccccc4)ncnc32)[C@H](O)[C@H]1O`, 4.63%.
As for `O=C(NC1CCC(O)CC1)c1ccc(S(=O)(=O)NCc2ccco2)cc1` (stereo not given), the figure is 1.61%.
Regarding `Cc1cc2nc(SCCN3CCOCC3)[nH]c2cc1C`, the inhibition is 2.4%.
Take `Cc1cc(SCC(=O)c2ccccc2)nc(SCC(=O)c2ccccc2)n1`: the inhibition is -1.72%.
As for `FC(F)(F)c1ccc2nnc(-c3c(Cl)cccc3Cl)n2c1`, the figure is -1.74%; as for `C[C@@]12CC[C@H]3c4ccc(O)cc4CC[C@@H]3[C@H]1CC[C@H]2OC(=O)CCC1CCCC1`, 39.6%; as for `CC(C)CCNC(=O)Cn1c(=O)oc2cc(S(=O)(=O)N3CC(C)CC(C)C3)ccc21` (stereo not given), 7.82%.
To `CCN1CCN(c2ncnc3c2oc2nc(C)c4c(c23)CC(C)(C)OC4)CC1` belongs -8.93%; to `C[C@H](CCC(=O)O)[C@@H]1CC[C@@H]2[C@H]3CC[C@H]4C[C@@H](O)CC[C@]4(C)[C@@H]3C[C@H](O)[C@]21C`, -5.18%.
As for `O=C(Cc1ccc(-n2c(=O)c3sccc3n(Cc3ccc(F)cc3)c2=O)cc1)NCc1ccco1`, the figure is -21.8%; as for `C=CCN(C(=O)Nc1ccc2oc(C)nc2c1)c1ccccc1`, 1.13%.
Turning to `CCn1c(SCC(=O)Nc2ccc(OC)c(OC)c2)nnc1-c1c[nH]c2ccccc12`, the inhibition was -6.68%.
To `CC1=NN(c2ccccc2)C(=O)[C@H]1N=Nc1ccc(S(N)(=O)=O)cc1` belongs -0.1%; to `CCn1c(C)nc2cc(C(=O)NNS(=O)(=O)c3ccc(C)cc3C)ccc21`, 2.77%; to `CCOC(=O)c1ccc2c(c1)nc(SCC(=O)NC(C)C)n2CC`, 20%.
To `O=C(CCN1CCc2ccccc2C(O)(c2ccccc2)C1)c1ccc2c(c1)OCCO2` (stereo not given) belongs 8.66%.
To `CCOc1ccc(C(O)Cc2nc3ccccc3n2C)cc1` (stereo not given) belongs 3.1%; to `COc1ccc(NC(=O)C(CC(C)C)NS(=O)(=O)c2ccc3c(c2)CCN3C(C)=O)cc1OC` (stereo not given), 2.09%.
Turning to `CCc1cccc(C)c1N(C(=O)Cn1c(CO)nc2ccccc21)C(C)COC` (stereo not given), the inhibition was -3.83%.
As for `Cc1cccc(NC(=O)CSc2nc3c(c(=O)[nH]2)CCCC3)c1C`, the figure is 5.9%; as for `Cc1cc2c(cc1C)NC1=C(N2)O[C@H](c2c[nH]c3ccc(COc4ccccc4)cc23)C1=O`, 81.3% (active).
As for `Cc1cccc(N2CCN(C(=O)c3cnn4c(C(F)F)cc(-c5ccccc5)nc34)CC2)c1C`, the figure is 8.08%; as for `O=S1(=O)C=C(SCCN2CCCC2)c2ccccc21`, 17.4%; as for `Cc1cc(C)nc(N2CCN(c3ncnc4c3oc3ccccc34)CC2)n1`, 2.31%.
For the molecule `O=C(O)COc1c(Cl)cc(Cl)c2cccnc12`, the inhibition is -8.45%.
To `Cc1cc(Cl)c(S(=O)(=O)N(C)C)cc1OCC(N)=O` belongs -1.09%; to `COc1ccc(CN(CC(=O)NC2CCCC2)C(=O)CCC(=O)Nc2cc(C)on2)cc1`, -0.48%; to `N#CC1=C(N)N(c2ccccc2)C2=C(C(=O)CCC2)C1c1ccccc1` (stereo not given), -6.32%.
To `CCc1ccccc1NC(=O)CN(C)S(=O)(=O)c1ccc2c(c1)c(=O)n(C)c(=O)n2C` belongs -4.79%; to `Cc1cccc(-n2c(Cc3cc(=O)[nH]c(=O)[nH]3)nnc2SC(C)C)c1`, 62% (active).
To `Cc1cccc(-n2c(N)cc(=O)nc2SC(C)C(=O)NC2CCCCC2)c1` (stereo not given) belongs 5.17%; to `O=C(O)[C@@H]1CS[C@]2(CCCN(Cc3ccccc3)C2)N1`, 7.7%.
Consider `CN(C)C(=O)c1cc(Br)ccc1Cl`, for which the inhibition is 1.18%.
As for `COc1cccc(-n2c(Cc3cc(=O)[nH]c(=O)[nH]3)nnc2SCC(=O)Nc2ccccc2)c1`, the figure is 4.97%; as for `O=C(N/N=C/c1ccc(O)cc1)/C(=C/c1ccc([N+](=O)[O-])cc1)NC(=O)c1ccccc1`, -3.81%.
As for `C[C@H]1O[C@@H](CC(=O)O)Cc2c1c(O)c1c(O)cc(-c3cc(=O)c4c(=O)c5c(c(=O)c=4c3=O)C[C@H](CC(=O)O)O[C@@H]5C)c(O)c1c2O`, the inhibition was 95.5% (active).
To `O=C(O)/C=C/C(=O)Nc1ccc2c(c1)-c1ccccc1C2` belongs 0.91%.
As for `Cc1cccc(C(=O)O)c1C[C@@H]1NCC[C@@H]2c3ccccc3N[C@@H]12`, the figure is 8.15%; as for `CC1(C)C2CCC13CS(=O)(=O)NC3C2` (stereo not given), 7.24%; as for `O=C(Nc1ccc(Oc2ccccc2)cc1)c1ccco1`, -3.88%.
To `Cc1ccc(-c2nc3ccccc3[nH]2)cc1N` belongs 10.8%; to `Cn1ncc2c(Nc3cccc4ccccc34)ncnc21`, 2.63%; to `O=C(Cc1c[nH]c2ccccc12)OCCOC(=O)Cc1c[nH]c2ccccc12`, 0.81%.
Turning to `CC(C)c1nc2oc3c(N4CCN(C)CC4)ncnc3c2c2c1CCC2`, the inhibition is 51.1% (active).
For `COc1cc(OC)c(-n2c(C)cc(C=O)c2C)cc1Cl`, the inhibition is 2.99%.
As for `COc1ccc2c(c1)cc1n2CCN=C1NN`, the figure is 17.3%.
On to `COc1cc(N2CCCC2)c(OC)cc1/C=C(/C#N)c1cccc(Br)c1`, for which the inhibition was 0.41%.
Regarding `c1ccc2c(-c3nn4nnnc4c4ccccc34)cccc2c1`, the inhibition is 1.52%.
As for `CS(=O)(=O)c1ccc(/C=N/NC(N)=S)cc1`, the figure is 20.2%; as for `COc1ccc(C)cc1S(=O)(=O)NCCc1ccccc1`, 7.34%.
As for `CCC(CC)C(=O)N1CC(=O)Nc2ccc(Br)cc2C1c1ccccc1` (stereo not given), the figure is 1.61%; as for `Cc1ccc(-c2cnc(NC(=O)CCC(=O)N(C)Cc3ccccc3)n2C)cc1`, 8.43%.
With `Cc1ccc(SC(=O)COc2ccc(C)c(C)c2)cc1`, the inhibition is -5.83%.
To `CCOc1ccc(N=C2NC(=O)S/C2=C\c2ccc(O)cc2)cc1` belongs -8.11%; to `CCC(c1nnnn1C1CCCC1)N1CCN(C(=O)c2ccco2)CC1` (stereo not given), 56.9% (active).
As to `CCOc1ccc(NC(=O)N(CC(C)C)CC(C)C)cc1`, the inhibition is 3.46%.
As for `COC(=O)Nc1ccc(S(=O)(=O)N2CCN(CCN3C(=O)C4C5C=CC(C5)C4C3=O)CC2)cc1` (stereo not given), the figure is 6.97%; as for `Cc1ccnc(NC(=O)c2ccc(NC(=O)c3ccco3)cc2)c1`, 8.59%; as for `COc1ccc(Nc2cc(=O)oc3ccccc23)cc1`, 1.47%.
As for `COC(=O)C1=C(C(=O)c2ccc(C)cc2)C(c2ccccc2)n2nnnc2N1` (stereo not given), the figure is -4.2%; as for `CC(C)(C)NC(=O)CN(Cc1cccs1)C(=O)CNS(=O)(=O)c1ccccc1`, -8.34%.
As for `CN(C)c1ccc(CNC2C3CC4CC(C3)CC2C4)cc1` (stereo not given), the figure is 8.16%; as for `C=CCN(N=Nc1cccc([N+](=O)[O-])c1)c1cccc([N+](=O)[O-])c1`, 5.93%; as for `Cn1nc(-c2ccccc2)c(-c2nc(-c3ccc(Cl)cc3)no2)c1Cl`, 2.93%.
Consider `CC(C)(C)c1ccc(C(=O)NCC(=O)OCN2C(=O)c3ccccc3C2=O)cc1`, for which the inhibition is -15.4%.
To `Cc1ccc(-n2c(=O)cc(N3CCN(Cc4ccccc4)CC3)[nH]c2=O)cc1` belongs 2.1%; to `CCOCCCNC(=O)C(NC(=O)c1ccc(=O)[nH]c1)c1ccc(C)cc1` (stereo not given), -19.1%.
Turning to `Cn1c(Cn2nnc3ccccc32)nnc1SCC(=O)c1ccccc1F`, the inhibition was 16.9%.

The values are drawn from PubChem BioAssay AID630 (Emory University Molecular Libraries Screening Center, 2007).
